Measurements taken from PubChem BioAssay.
Unmarked numbers belong to inactive results. No rule for the calls is given here.

System: Aerobactin synthetase IucA (Klebsiella pneumoniae, hypervirulent)
Experiment: biochemical IucA inhibition screen of LOPAC library by absorbance (AID 1346212);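 also: 100% = no compound wells and 0% = no enzyme wells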
Conditions: IucA enzyme assay, absorbance (OD) readout; stronger effect = lower value;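 tested at 8 µM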

Structure (SMILES)	remaining activity
CCCCCCCC/C=C\CCCCCCCC(=O)O	119%
C[N+](C)(C)CCCCCNCC12CC3CC(CC(C3)C1)C2	120%
Cc1nc2sccn2c(=O)c1CCN1CCC(=C(c2ccccc2)c2ccc(F)cc2)CC1	123%
COC(=O)c1c(-c2cc(OC)c(OC)c(OC)c2)c2ccc(OCc3ccccn3)cc2c(=O)n1-c1ccc(N)cc1	86.8%
O=C1N=c2cc(Cl)c(Cl)cc2=NC1=O	110%
CCOC(=O)Nc1ccc(NCc2ccc(F)cc2)nc1N	97.8%
C[N+](C)(C)CCCCCCCCCC[N+](C)(C)C	91.8%
Cc1ccc(C(=O)O[C@H](C(=O)O)[C@@H](OC(=O)c2ccc(C)cc2)C(=O)O)cc1 (tested in a mixture with another compound)	112%
OC(CN1CCC(Cc2ccc(F)cc2)CC1)c1ccc(Cl)cc1 (stereo not given)	99.6%
COc1cc(CC(=O)O)ccc1O	83.1%
O=C1c2ccccc2-c2n[nH]c3cccc1c23	88.6%
NCC(O)(CS(=O)(=O)O)c1ccc(Cl)cc1 (stereo not given)	103%
Cc1cc(O)c2c(c1)C(=O)c1cc(O)cc(O)c1C2=O	76.7%
C#CC(N)CCC(=O)O (stereo not given)	122%
CCCCCC(O)CCCC(=O)O (stereo not given)	101%
C#CCN1C(C)=C(C(=O)OC)C(c2cccc([N+](=O)[O-])c2)C(C(=O)OCC)=C1C (stereo not given)	112%
NC(=O)c1ncn([C@@H]2O[C@H](CO)[C@@H](O)[C@H]2O)c1O	122%
FC(F)(F)c1cc(CO[C@H]2CCCN[C@H]2c2ccccc2)cc(C(F)(F)F)c1	107%
COc1cc(C(=O)OCCCN2CCCN(CCCOC(=O)c3cc(OC)c(OC)c(OC)c3)CC2)cc(OC)c1OC	116%
OCc1cc(C(O)CNCCCCCCOCCCCc2ccccc2)ccc1O (stereo not given)	122%

Structure (SMILES)	remaining activity
Nc1ncnc2c1c(-c1ccc(Oc3ccccc3)cc1)cn2C1CCCC1	122%
NC(=Nc1ccccc1)NC(=O)c1nc(Cl)c(N)nc1N	105%
CN1CCc2c(cc(O)c(O)c2Cl)C(c2cccc(Cl)c2)C1 (stereo not given)	96.8%
Nc1nnc(-c2cccc(Cl)c2Cl)c(N)n1	114%
O=C(OCCN1CCCCC1)c1c[nH]c2ccccc12	102%
O=C1NC(=O)c2cc(Nc3ccccc3)c(Nc3ccccc3)cc21	113%
O=c1[nH]c(=O)n([C@H]2C[C@H](O)[C@@H](CO)O2)cc1Br	96.4%
Oc1ccc(/C=C/c2ccc(/C=C/c3ccc(O)cc3)c(Br)c2)cc1	85%
CC1(C)CCC(NC(=O)[C@@H](N)CCC(=O)O)CC1	116%
NC(=S)c1ccc[n+]([C@@H]2O[C@@H](COP(=O)([O-])OP(=O)(O)OC[C@H]3O[C@@H](n4cnc5c(N)ncnc54)C(OP(=O)(O)O)[C@H]3O)C(O)C2O)c1 (stereo not given in full)	97.1%
CCN1/C(=C/C(C)=O)Sc2ccc(OC)cc21	123%
CCN1CCC[C@H]1CNC(=O)c1c(O)c(Cl)cc(Cl)c1OC	98.9%
COc1ccc2c(c1)c(CC(=O)O)c(C)n2Cc1ccc(Cl)cc1	99.3%
CC(C)(C)c1onc(OCP(=O)(O)O)c1CC(N)C(=O)O (stereo not given)	112%
COc1cc(N)c(Cl)cc1C(=O)OCCN1CCCCC1	110%
CN(C)C(N)=NCCC[C@H](N)C(=O)O	97.3%
CC(C)Oc1cccnc1N(C)C1CCN(Cc2ccc(I)cc2)CC1	97.8%
CCc1c(C)[nH]c2c1C(=O)C(CN1CCOCC1)CC2 (stereo not given)	121%
O=[N+]([O-])c1ccc(CSc2ncnc3c2ncn3[C@@H]2O[C@H](CO)[C@@H](O)[C@H]2O)cc1	126%
NCCCNCCCCNCCCN	108%
